# Reference: the supplement of paper PMC10105736
# A number with no mark means an inactive call.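 How the source made its calls: active = MAPPIT score above the 99th percentile of random reference set scores in the same batch; inactive = at or below it.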
# Test system: sim
# Assay: MAPPIT interaction score (arbitrary units); higher = stronger binary interaction signal, active = hit call of the paper
# Details: MAPPIT configuration: N-C; pair source set: Lit-BM-16
# Method: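 MAPPIT in HEK293T cells: Drosophila bait and prey ORFs (from the FlyBi ORF collection) were co-transfected in quadruplicate, with two wells stimulated by erythropoietin. Interaction-dependent JAK-STAT activation was read out with a STAT-responsive firefly luciferase reporter. Positive calls use the 99th percentile of random reference set (RRS) scores within each batch […]. Batches Dvs01 and Dvs02 used the N-N configuration and Dvs04 the N-C configuration. Pairs come from FlyBi screens, CuraGen, DPiM, Finley Y2H, Lit-BM-16, Lit-BS-16 and RRS.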
# 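Further: HEK293T cells with Epo stimulation, STAT-responsive firefly luciferase reporter, fold induction versus unstimulated cells divided by the larger fold induction of two negative controls lacking either bait or prey.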
# tgo, sequence (chain, as listed by the source): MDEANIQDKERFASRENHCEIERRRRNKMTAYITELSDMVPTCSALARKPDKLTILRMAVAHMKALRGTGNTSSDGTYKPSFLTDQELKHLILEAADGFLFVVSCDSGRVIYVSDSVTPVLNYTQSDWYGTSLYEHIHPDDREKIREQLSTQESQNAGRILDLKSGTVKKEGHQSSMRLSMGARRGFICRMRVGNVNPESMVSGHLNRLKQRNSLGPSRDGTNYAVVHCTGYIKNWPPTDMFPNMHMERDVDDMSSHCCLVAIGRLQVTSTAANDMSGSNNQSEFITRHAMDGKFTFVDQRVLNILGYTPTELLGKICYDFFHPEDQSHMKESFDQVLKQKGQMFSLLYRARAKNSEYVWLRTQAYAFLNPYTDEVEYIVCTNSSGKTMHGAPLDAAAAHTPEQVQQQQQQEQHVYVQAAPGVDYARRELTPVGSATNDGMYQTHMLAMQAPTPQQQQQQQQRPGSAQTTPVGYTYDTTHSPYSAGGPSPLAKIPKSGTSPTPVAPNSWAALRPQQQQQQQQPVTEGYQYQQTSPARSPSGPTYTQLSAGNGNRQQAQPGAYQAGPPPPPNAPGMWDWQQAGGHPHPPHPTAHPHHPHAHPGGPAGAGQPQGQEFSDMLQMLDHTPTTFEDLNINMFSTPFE
row,Substance,MAPPIT interaction score
1,tgo,2.23

# Same assay, conditions: MAPPIT configuration: N-N; pair source set: Lit-BM-16
row,Substance,MAPPIT interaction score
1,tgo,1.37
